# Screening results (PubChem)
# Pf Dd2 growth – blocks in vitro growth of P. falciparum Dd2. 120,000 tested, 4.3% active. Potency, µM (doses to about 28.9 µM), without a hit: at the top dose activity, negative = inhibition, actives largely listed as inhibitors. AID 1347417. P. falciparum Dd2 growth, SYBR Green, 72 h; active = well fitted inhibition curve with a large enough effect;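 also: plate controls were DMSO vehicle for no effect and reference drug for full effect; nearly all actives have a fitted effect of over 65% in size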
#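 Readout: SYBR Green fluorescence, 485 nm excitation, 535 nm emission, after ~16 h lysis at 37C. Before that, Dd2-infected red cells (2.5% hematocrit) grew 72 h with compound, 29 uM top final concentration.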
# Starred values were filed as active, the others as inactive; i = inactive; ! = a repeat was not active; [ ] = remark or other dose. Many of the other results were omitted from the sample, so hits are more common in it than they were. Potency is read from the fitted curve at half-maximal effect.
SMILES,Pf Dd2 growth
Cc1cnn(Cc2c(C(=O)NC3CCc4nnc(C)n4CC3)noc2C)c1 (centres undefined),2%
COc1ccc(C(=O)CN2C(=O)N(c3cc(C)ccc3C)S(=O)(=O)c3ccccc32)cc1,i
COCCN1CCCCCC(O)c2cc(C(=O)NCCc3c[nH]c4ccccc34)ccc21 (centres undefined),5µM*
O=C(Nc1ccc(Cl)cc1Cl)c1cc(S(=O)(=O)N2CCc3ccccc32)ccc1F,20%
CCOC(=O)CSc1nc2ccccc2c(=O)n1-c1ccc(C(=O)NCCOC)cc1,i
Cc1cccc2c(C3CCN(C(=O)c4c(Cl)cc(Cl)cc4Cl)CC3)c[nH]c12,-17%
CCN1CCC(N(Cc2cccc(OC)c2)C(=O)Nc2ccc(C)cc2Cl)CC1,-14%
COc1ccccc1NC(=O)CN1C(=O)NC2(CCC(C)CC2)C1=O (centres undefined),i
COc1ccc(CCN2CC(NCc3cccnc3)CC2=O)cc1 (centres undefined),-4%
Cc1nn(-c2ccc(C(F)(F)F)cc2)c(C)c1[C@@H]1C=C[C@@H](NC(=O)Nc2ccccc2)C1,11µM*
O=C(NCCc1ccccc1)c1ccc(CS(=O)(=O)Cc2ccccc2Cl)o1,9%
O=C(Cn1c(=O)oc2ccccc21)N1CCC(c2noc(-c3cccnc3)n2)C1 (centres undefined),27%[5.79 µM]
Cc1ccc(C(=O)N2CCCC(c3nn(-c4ccccc4)c(=O)[nH]3)C2)cc1 (centres undefined),i
COc1ccc2c(c1)c(CN1C[C@@H](CO)[C@H](c3nc(C)no3)C1)cn2C,10µM*
CN(C)C(=O)c1nc(C(C)(C)C)c2ccccn12,16%[44.1 µM]
NC(=O)C1CCN(c2cc(-c3noc([C@@H]4CCCN4Cc4ccccc4F)n3)ccn2)CC1,i
CC(C)NC(=O)CCCN1C(=O)CCn2nc(-c3cccn3C)cc21,i
CC(C)c1ccc(C2N=C(N)Nc3nc4ccccc4n32)cc1 (centres undefined),3.2µM*
CCNC(=O)N1CC[C@H]2C(=O)NCCCCCCN(Cc3ccncc3)[C@@H]2C1,-25%
Cc1ccc(CNC(=O)CCC2CCN(S(=O)(=O)c3ccccc3)CC2)cc1,1%
CNCc1nccs1,5%[44.1 µM]
CC(=O)NC1(C)CCN(Cc2ccc(-c3ccccc3OCc3ccccc3)cc2)C1 (centres undefined),13µM*
c1ccc(-c2cc3c(cn2)CN(Cc2ccc4[nH]ccc4c2)CCN3)cc1,6.3µM*
CC(C)C(=O)N1CCC2(CC1)CC(N(C(=O)c1ccccc1)C1CC1)CCO2 (centres undefined),i
Cc1ncc2c(n1)C[C@@H]1CC[C@H]2N1C(=O)C1CCCCC1,-9%
SMILES,Pf Dd2 growth
CCOc1ccc(NC(=O)CSc2nc(-c3cccc(Cl)c3)nc3c2Cc2c(CO)cnc(C)c2O3)cc1,7%
CC1=C[C@@H](CN2CCN(CCO)CC2)[C@H](C(C)C)C[C@H]1Cc1nnc(-c2ccc([N+](=O)[O-])cc2)o1,2.5µM*
CCOCCn1c(=O)[nH]c2cc(C(=O)NCCN3CCOC3=O)ccc21,-3%
Cn1cc(S(=O)(=O)N2CCCC2)cc1C(=O)Nc1ccc(F)cc1F,-3%
Cn1nc(-c2ccc3ccccc3c2)cc1[C@H]1CN2CC[C@H]1C[C@@H]2CNC(=O)c1cccs1,i
CCn1cc(-c2ccc(C)cc2)cc1C(=O)N1CCN(c2ccccn2)CC1,-33%
Cc1cc(C(=O)NCc2ccc(F)cc2)c2c(C3CCNC3)noc2n1 (centres undefined),15%
CN(C(=O)Cc1c[nH]c2ccccc12)C1CCc2nn(CC3CC3)c(=O)n2CC1 (centres undefined),-21%
COc1ccc2nc(C[C@@H]3C[C@@H](C(C)C)[C@H](CNC(=O)CC4(CC(=O)O)CCCC4)C=C3C)[nH]c2c1,i
COCC(=O)NC[C@@H]1C=C(C)[C@H](Cc2nnc(-c3cncn3C)o2)C[C@H]1C(C)C,i
COc1ccc(NC(=O)c2c(NC(=O)C(F)(F)F)sc3c2CCCCC3)cc1,3.2µM*
CCCN(CC1CCOC1)S(=O)(=O)c1ccc(CC)cc1 (centres undefined),13%[5.79 µM]
CCC(C)NC(=O)c1ccc2c(c1)N(Cc1cccc(Cl)c1)C(=O)c1ccccc1S2=O (centres undefined),-23%
CCCn1cc(-c2ccncc2)cc1C(=O)N1CCN(C)CC1,i
COc1cc(SC)ccc1C(=O)N[C@@H]1C=C(C(=O)N[C@@H](Cc2ccc(O)cc2)C(N)=O)C[C@@H](O)[C@@H]1O,-22%
CCCc1noc(-c2ccn3c(CNC(=O)c4c(F)cccc4F)nnc3c2)n1,-3%
CCOc1ccc(CNCCSc2nnnn2C)cc1OC,0%
CCOc1ccc(NC(=O)COc2cccc(-c3nnc4n3CCCC4)c2)cc1,2.8µM*
Cc1ncsc1CCC(=O)N[C@@H]1COCC[C@@H]1OCc1cscn1,-21%
COc1ccc(CCC(=O)N2CCCN(c3cc(-c4ccc(Br)cc4)[nH]n3)CC2)cc1,-8%
CN1Cc2ccc(NCc3ccccc3)nc2C(C)(C(=O)NCc2cccnc2)C1 (centres undefined),i
CCc1cc(=O)n(CC(=O)Nc2ccccc2)c(-c2ccccc2)n1,-3%
Cc1cc(N2CCN(C)CC2)nc2ccc(NC(=O)Nc3cccc(Cl)c3)cc12,1µM*
CCNC(=O)N[C@@H]1C=C[C@@H](c2c(C)nn(-c3ccc(C(F)(F)F)cc3)c2C)C1,4.5µM*
Cc1nc2c(-c3ccc(F)cc3)c(C)nn2c(C)c1CCC(=O)NCc1ccc(F)cc1,41%
SMILES,Pf Dd2 growth
COc1ccc(Cl)cc1S(=O)(=O)N1CCC(OC2CCN(C)CC2)CC1,3.2µM*
COc1ccc(CN2C[C@H]3CN(Cc4ccc(Cl)cc4)CCN3C2=O)cc1,11%[44.1 µM]
CN(C)C[C@@H]1CN(C)C[C@H]1NC(=O)c1cccc2[nH]ccc12,21%
Cc1ccc(Cl)cc1NC(=O)CCS(=O)(=O)c1ccc2c(c1)n(C)c(=O)c(=O)n2C,-25%
COCCN1C(=O)c2ccccc2C(C(=O)NCCc2ccccc2)C12CCCC2 (centres undefined),-20%
CNC(=O)[C@@H]1CCCC[C@@H]1C(=O)N1CCn2nc(Cc3ccccc3)cc2C1,-14%
CCOc1ccc(C(=O)Nc2c(C(=O)c3ccccc3)oc3ccccc23)cc1,-8%
Cc1ccc(C(=O)NC2CCN(c3cc(-c4cccs4)[nH]n3)C2)cc1F (centres undefined),i
COc1ccc(CN2Cc3[nH]cnc3C[C@H]2C(=O)NCc2ccc(Cl)cc2)c2ccccc12,i
CCc1ccc(-c2cn3c(n2)sc2cc(C(=O)NC4CCCCCC4)ccc23)cc1,8%
COc1ccc(-c2cn3cccnc3n2)cc1NC(=O)c1ccccc1C(F)(F)F,-7%
CNC(=O)c1cccc(-n2ccnc2-c2ccc(C#CCCO)cc2)c1,-9%
COCCn1c(SCC(=O)c2ccc(C)cc2)nc2cc(C(=O)NC3CCCC3)ccc2c1=O,20%
CCOCCNc1ncnc2c1CN(C1CCCNCC1)C(=O)CN2C (centres undefined),18%
COc1ccc(N2CCN(C3(c4ccccc4)C(=O)c4ccccc4C3=O)CC2)cc1,-5%
O=c1[nH]c(C2CCN(Cc3ccc(-c4cccnc4)cc3)CC2)nc2ccc(F)cc12,4.5µM*!
